Screens as filed in PubChem.
Hits are enriched below; roughly 12% of the tested compounds scored in any of these assays.
G9a inh: qHTS Assay for Inhibitors of Histone Lysine Methyltransferase G9a. Histone-lysine N-methyltransferase EHMT2 (Homo sapiens), Q96KQ7. G9a H3K9 monomethylation, AlphaScreen, 2 h. AID 504332, 2011. 350,000 compounds, 8.8% hits. Potency, µM (highest dose often 102 µM), for the others: at the top dose activity, negative = inhibition, actives largely listed as inhibitors; note: % is set by controls: 0 for no effect and ±100 for the full control effect; nearly all actives have a fitted effect of over 75% in size
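Methyltransferase reactions run at room temperature for 2 h (20 nM enzyme, 500 nM biotin-H3K9 peptide, 20 uM SAM) after a 15 min compound preincubation; product detected by AlphaScreen beads and anti-H3K9me1 antibody.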
JMJD2A Tudor inh: qHTS Assay for Inhibitors of JMJD2A-Tudor Domain. 390,000 compounds, 4.4% hits. Lysine-specific demethylase 4A (Homo sapiens), O75164. AlphaScreen JMJD2A-Tudor / H3K4me3 peptide binding. Potency, µM (titrated, usually from 114 µM), without a hit: at the top dose activity change, negative = inhibition, actives largely listed as inhibitors; note: % is set by controls: 0 for no effect and ±100 for the full control effect; nearly all actives have a fitted effect of over 50% in size
Sfp inh: qHTS Assay for Inhibitors of Bacillus subtilis Sfp phosphopantetheinyl transferase (PPTase); 4'-phosphopantetheinyl transferase ffp (Bacillus subtilis), Q9F4F7; Biochemical Sfp PPTase activity, qHTS; Potency, µM, inactives show largest response in the series, negative = inhibition, hits mostly inhibitors; 310,000 compounds, 3.5% hits; AID 1490, 2009;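 note: the enzyme is Sfp with the accession as filed and its product quenches rhodamine fluorescence; 0% = enzyme reaction without inhibitor and -100% = no enzyme wells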
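Compounds were incubated with enzyme (final 15 nM) for 15 min at room temperature before substrate addition started the reaction. Fluorescence at 525 nm excitation, 598 nm emission was recorded immediately and after 30 minutes.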
HP1b chromo inh: HTS for Inhibitors of HP1-beta Chromodomain Interactions with Methylated Histone Tails | Potency, µM (doses to about 114 µM), without a hit: top-dose activity change, negative = inhibition, most hits filed as inhibitors | AID 540317, 2011 | 390,000 compounds, 0.56% hits | AlphaScreen HP1-beta / biotin-H3K9me3 peptide binding | Chromobox protein homolog 1 (Homo sapiens), P83916; note: nearly all actives have a fitted effect of over 70% in size
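Compound inhibition of the preformed complex between 50 nM HP1-beta and 50 nM biotinylated H3K9me3 peptide was read by AlphaScreen. Buffer was PBS pH 7.4 with 0.01% Tween-20. Incubations ran 30 min at room temperature, with 10 ug/mL donor/acceptor beads.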
BAZ2B inh: qHTS Assay for Inhibitors of BAZ2B | Bromodomain adjacent to zinc finger domain protein 2B (Homo sapiens), Q9UIF8 | Potency, µM (highest dose often 114 µM), without a hit: at the top dose activity change, negative = inhibition, hits mostly inhibitors | AID 504333, 2011 | 360,000 compounds, 4.4% hits | AlphaScreen BAZ2B-H3K14Ac peptide displacement; note: % is set by controls: 0 for no effect and ±100 for the full control effect; nearly all actives have a fitted effect of over 60% in size
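BAZ2B 50 nM plus b-H3(5-23)K14Ac 50 nM, PBS pH 7.4/0.01% Tween-20, 30 min RT; compound added (max 110 uM), 30 min RT; streptavidin donor/Ni-chelate acceptor beads 10 ug/mL final, 20 min dark; AlphaScreen read.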
* hit, by the source's call; ? = inconclusive; nt = not tested or not shown; ! = not confirmed by another sample; [ ] = dose if it differs, or a comment. Calls come from the whole dose curve; as a rule, active = well fitted curve in the direction sought with a large enough effect; inconclusive = small, poorly fitted or top-dose-only effect, or another doubt; inactive = no such curve, though single readings can be large; an effect the other way counts as inactive or inconclusive. Potency is the fitted concentration of half-maximal effect.

SMILES	G9a inh	JMJD2A Tudor inh	Sfp inh	HP1b chromo inh	BAZ2B inh
COc1ccc(C[C@](C)(N)C(=O)O)cc1OC	?	-5%	nt	5%	30%
CCC(C)C(NC(=O)C(Cc1ccc(O)cc1)NC(=O)C(N)C(C)C)C(=O)NC(Cc1cnc[nH]1)C(=O)N1CCCC1C(=O)NC(Cc1ccccc1)C(=O)O (stereo unspecified)	nt	nt	-14%	nt	nt
CCOC(=O)c1ccc(N/N=C/c2cc(Br)cc([N+](=O)[O-])c2O)cc1	0.56µM*	10µM*	18%	?	?
COC(=O)c1ccc(N/C(C)=C/C(=O)c2ccc(C)o2)cc1	4%[12.7 µM]	89µM*	10%	-16%	-36%
Cc1ccc(NC(=O)CCc2nc(-c3ccccc3F)no2)c(C)c1	-25%[59 µM]	-18%	nt	30%	-2%
O=[N+]([O-])c1cc(-c2ccc(/C=N/c3nc4ccccn4c3-c3ccco3)o2)ccc1Cl	13µM*	?	?	-17%	45µM*
CN1C(=O)/C(=C/C=C2/CCCN2C)N(C)C1=S	nt	-16%	79µM*	17%	?
O=S(=O)(Cc1ccc(Cl)cc1)N1CCN(Cc2ccccc2)CC1	?	-10%	0%	42%	-7%
CC12CCC(=O)N1C(C(=O)Nc1nc3ccc(Cl)cc3s1)CS2 (stereo unspecified)	45µM*	?	nt	8%	-33%
CNC(=S)N/N=C/c1c(C)nn(-c2ccccc2)c1Cl	-27%[2.33 µM]	-4%	-5%	29%	22%
Cc1ccccc1-n1nc2c(c1NC(=O)C(C)(C)C)CS(=O)(=O)C2	5%	-10%	18%	16%	0%
Cc1cccc(NC(=O)c2cc(S(=O)(=O)N3CCc4ccccc43)ccc2F)c1C	0%[59 µM]	-13%	nt	5%	7%
COc1ccc(C(C2C(=O)CC(C)(C)CC2=O)C2C(=O)CC(C)(C)CC2=O)cc1CO	?	-15%	56µM*	54%	-1%
CCN1CCCc2cc(CN(CCN3CCOCC3)C(=S)Nc3ccc(C)cc3)ccc21	13µM*	?	17%	?	13µM*
CC(/C=C1\SC(=Nc2cccnc2)NC1=O)=C\c1ccccc1	nt	79µM*	14%	-16%	-10%
CCN(CC)CCC(=O)N1c2ccccc2Sc2ccc(C(F)(F)F)cc21	-8%[12.7 µM]	nt	2%	nt	nt
COc1ccc(N2CCN(CCCNC(=O)C(=O)c3c(C)[nH]c4ccccc34)CC2)cc1	-1%[0.0925 µM]	45µM*	2%	?	28µM*
CSC1=N/C(=C\c2ccc(C)o2)C(=O)S1	13µM*	?	?	-66%	45µM*
Cc1ccc(C(=O)Nc2cccc(S(=O)(=O)N3CCCCC3)c2)cc1[N+](=O)[O-]	?	-22%	nt	22%	-5%
COc1ccc(NC(=S)Nc2cccc3cnccc23)cc1	25µM*	-33%	?	-19%	-37%
COc1cccc(NC(=S)Nc2cccc3ccccc23)c1	?	-33%	-28%	-1%	?
COc1ccc(CN2CCN(C(=O)c3ccco3)CC2)cc1OC	10µM*	-20%[11.4 µM]	-25%	25µM*	40µM*
CC(=O)N1[C@H](Cc2ccccc2)C=C[C@]1(C)C(=O)NCc1ccc(C)o1	6.3µM*	-20%	45µM*!	19%	-11%
CO[C@@H]1COC(=O)[C@H]2CCCN2C(=O)[C@@H](C)COC(=O)C/C=C\[C@H]1C	nt	nt	15%	nt	nt
O=C(CNc1ccccc1Cl)c1ccc(Br)cc1	79µM*	-10%	?	45%	3%
SMILES	G9a inh	JMJD2A Tudor inh	Sfp inh	HP1b chromo inh	BAZ2B inh
CCOc1ccc(NC2=C(OC)C(=O)c3ccccc3C2=O)cc1	8.9µM*	8.9µM*	-24%	25µM*	10µM*
Cc1ccc(-n2cc(CN3CCN(Cc4nccn4C)CC3)c(-c3cccc(C)c3)n2)cc1	?	?	-2%	-4%	?
O=C(CN1C(=O)C(=O)N(C2CCCC2)C1=O)Nc1ccc(Cl)cc1C(F)(F)F	22%[2.33 µM]	-2%	nt	24%	3%
O=C1C(Cc2ccccc2)SC(=Nc2ccccc2)N1c1ccccc1 (stereo unspecified)	35%[0.501 µM]	7%	3%	34%	5%
Cc1ccc(/C(O)=C2\C(=O)C(=O)N(CCc3c[nH]c4ccccc34)C2c2cccnc2)cc1 (stereo unspecified)	50µM*	?	12%	7%	-4%
C=CCOc1ccc(/C=C2\SC(=Nc3cccnc3)NC2=O)cc1	nt	-17%	11%	28%	-28%
CCOc1ccccc1OCc1nn2c(COc3ccccc3)nnc2s1	?	?	18µM*	?	-21%
Cc1cc2c(s1)c1cnn(Cc3ccc(Cl)c(F)c3)c(=O)c1n2C	nt	-25%	nt	nt	nt
O=C1NC2(CCCCCC2)C(=O)N1Cc1ccccc1F	31%	-12%	8%	31%	-1%
C#CCOCCOCCOCCNc1nc(N2CCN(C(=O)[C@H](CCC(=O)O)n3cc(C(N)[C@H](C)CC)nn3)CC2)nc(N2CCN(C(=O)[C@H](Cc3cc4ccccc4[nH]3)n3cc(C(N)[C@H](C)CC)nn3)CC2)n1 (stereo partly specified)	-8%[12.7 µM]	nt	4%	nt	50µM*
Cc1ccc2cc(C#N)c(N3CCCC3)nc2c1C	?	163%	20µM*	373%	102%
Cc1ccc(C(=O)Nc2ccc(N3CCN(C(=O)c4ccco4)CC3)cc2)cc1	2%	79µM*	5%	-7%	-28%
Cc1ccc(/C=C(\NC(=O)c2ccccc2)C(=O)NCC2CCCO2)o1 (stereo unspecified)	56µM*	-7%	15%	33%	-12%
CN(Cc1ccccc1)C(=O)c1cc2ccccc2o1	11%	14%	5%	42%	6%
COCCCN1C(=O)C(=O)/C(=C(/O)c2ccc(OC(C)C)cc2)C1c1ccncc1 (stereo unspecified)	45µM*	-21%	14%	29%	?
Oc1ccc(Br)cc1/C=N/n1c(-c2ccccc2)n[nH]c1=S	nt	?	56µM*	-14%	?
CCOC(=O)c1sc(NC(=O)Cc2ccccc2OC)nc1C	40µM*	-11%	-11%	-4%	-30%
N#Cc1c(N)oc(-c2cccs2)c1-c1cccs1	13µM*	?	-9%	5%	-11%
C[C@@H](O)CCC[C@H](O)/C=C/[C@@H]1[C@@H](C/C=C\CCCC(=O)O)[C@@H](O)C[C@H]1O	nt	nt	-7%	nt	nt
CC(NC(=O)c1ccccc1F)C1CC1 (stereo unspecified)	50%	7%	-1%	?	3%
NC(=S)c1ccc[n+]([O-])c1	nt	1.1µM*	nt	?	nt
